Only some compounds are listed: those with a hit (about 1.1% of all), similar ones and a draw of the others.
NCOA2 inhibitor: inhibits human steroid receptor coactivator 2; Q15596; inhibition, % at 9 µM; HEK293 GAL4-SRC2 luciferase reporter, luminescence; 370,000 tested, 0.17% active;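 active = inhibition above the mean inhibition of all tested compounds plus 3 SD, set per campaign, cut at about 52% in these data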;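 note: 0% = DMSO treated cells and 100% = cells given Gossypol at 36 µM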
NR5A2 inv ag: inverse agonists of human LRH-1 (NR5A2); O00482; HEK293T StAR-luciferase reporter, LRH-1 transfected, 24 h; inhibition, % at 3.6 µM; 360,000 tested, 0.13% active; AID 602396;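 active = inhibition above the mean inhibition of all tested compounds plus 3 SD, cut at about 73% in these data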;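 note: 0% = DMSO wells and 100% = reporter-only cells lacking LRH-1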
GalR3 antagonist: blocks the human galanin receptor 3; HEK293 GalR3-CNG cAMP membrane potential fluorescence; galR3 body fused to GalR1 C-terminus; AID 651719; 360,000 tested, 0.44% active; inhibition, % at 3 µM; O60755;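 active = inhibition above the screen-wide average plus 3 SD, cut at about 13% in these data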;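 note: forskolin and galanin both at EC90 stimulate the cells; cAMP rise reported by CNG channel membrane potential dye signal; 0% = forskolin plus galanin with DMSO and 100% = forskolin alone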
COUP-TFII inh: inhibitors of human COUP-TFII (NR2F2). P24468. HEK293T NGFI-A luciferase reporter, luminescence. inhibition, % at 8.6 µM. 370,000 tested, 0.7% active. AID 686940;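 active = inhibition above a per-plate cutoff, mean inhibition of test wells between control levels plus 3 SD, cut at about 38% in these data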;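 note: cells cotransfected with COUP-TFII expression vector driving the NGFI-A reporter; 0% = median of COUP-TF2 test wells and 100% = reporter-only cells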
Target sequence (P24468 whole entry, looked up): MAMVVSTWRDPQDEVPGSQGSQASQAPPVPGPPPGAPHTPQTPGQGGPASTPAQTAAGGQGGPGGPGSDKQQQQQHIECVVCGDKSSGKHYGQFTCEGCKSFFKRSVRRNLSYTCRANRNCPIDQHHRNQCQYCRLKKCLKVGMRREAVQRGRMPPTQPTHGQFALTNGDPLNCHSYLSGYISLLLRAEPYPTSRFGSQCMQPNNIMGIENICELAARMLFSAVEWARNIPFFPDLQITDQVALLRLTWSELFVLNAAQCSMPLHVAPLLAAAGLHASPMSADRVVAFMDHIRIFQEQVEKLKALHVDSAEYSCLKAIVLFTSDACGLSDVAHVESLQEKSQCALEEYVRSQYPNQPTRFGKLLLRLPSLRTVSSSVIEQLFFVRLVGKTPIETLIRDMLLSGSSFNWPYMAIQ
SRC3 inh: inhibits human SRC3 coactivator; HEK293 GAL4-SRC3 luciferase reporter, luminescence; inhibition, % at 3.6 µM; AID 588352; 360,000 tested, 0.17% active; Q9Y6Q9;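 active = inhibition above a per-campaign cutoff, the mean of all compounds plus 3 SD, cut at about 60% in these data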;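 note: 0% = DMSO-treated cells and 100% = gossypol-treated cells at 36 µM; higher means less SRC3-driven luciferase light from the GAL4 reporter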
NCOA1 inh: inhibits human SRC1 coactivator; HEK293 GAL4-SRC1 luciferase reporter, luminescence; inhibition, % at 3.6 µM; 360,000 tested, 0.12% active;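 active = inhibition above the campaign mean plus 3 SD, with each screening campaign given its own cutoff, cut at about 60% in these data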;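 note: 0% = DMSO treated cells and 100% = gossypol at 36 µM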
The depositor's hits bear a star.

CC1=CC(C)(C)Nc2ccc(OC(=O)C(C)N3C(=O)c4ccccc4C3=O)cc21 (stereo not drawn) was read as NCOA2 inhibitor 63.1*, NR5A2 inv ag 11.6, GalR3 antagonist -1.8, COUP-TFII inh 17.6, SRC3 inh 6.1 and NCOA1 inh -8.3.
For CCCCN(C(=O)CCC(=O)O)C1CC(=O)N(c2ccc(OCCC)cc2)C1=O (stereo not drawn) the results were NCOA2 inhibitor -1.6, NR5A2 inv ag -8.7, GalR3 antagonist 1.9, COUP-TFII inh -9.9, SRC3 inh 5.2 and NCOA1 inh 2.0.
Screening N#Cc1c(N)n(C2OC(CO)C(O)C2O)c2ncnc(N)c12 (stereo not drawn) returned NCOA2 inhibitor 55.1*, NR5A2 inv ag 94.7*, GalR3 antagonist -1.8, COUP-TFII inh 16.9, SRC3 inh 84.5* and NCOA1 inh 83.1*.
`CC(C)c1c(C(=O)N/N=C/c2ccc3c(c2)OCO3)nnn1-c1nonc1N` gave NCOA2 inhibitor -0.2, NR5A2 inv ag -12.9, GalR3 antagonist -3.8, COUP-TFII inh 0.7, SRC3 inh 13.1 and NCOA1 inh -16.4.
COc1ccc(S[C@]2(C(=O)N3CCCC3)CC(=O)N(C(=O)/C=C/c3ccccc3)[C@@H]2c2ccc(OC)cc2)cc1 was read as NCOA2 inhibitor 4.7 and COUP-TFII inh 15.2.
`Cc1ccc(C(=O)CSc2nnc(-c3ccccn3)n2-c2ccccc2)cc1` gave NCOA2 inhibitor 6.4 and COUP-TFII inh -24.3.
For O=C(COc1ccc(S(=O)(=O)NC2CCCCC2)cc1)N1CCN(c2cccc(Cl)c2)CC1 the results were NCOA2 inhibitor 24.5, NR5A2 inv ag 15.8, GalR3 antagonist -5.9, COUP-TFII inh 57.2*, SRC3 inh 25.7 and NCOA1 inh 7.5.
COc1ccc2cc3cc(C(=O)NCCc4ccc(OC)c(OC)c4)oc3nc2c1 was read as NCOA2 inhibitor -2.3, NR5A2 inv ag 2.5, GalR3 antagonist -7.4, COUP-TFII inh 53.8*, SRC3 inh 29.3 and NCOA1 inh 36.7.
For O=[N+]([O-])c1ccccc1C1Nc2cccc3cccc(c23)N1 the results were NCOA2 inhibitor 1.5, NR5A2 inv ag 3.4, GalR3 antagonist -2.3, COUP-TFII inh 2.9, SRC3 inh 13.8 and NCOA1 inh -15.2.
`CC(=O)O[C@@H]1C[C@H]2C(C)(C)C(=O)C=C[C@]2(C)[C@H]2CC[C@@]3(C)[C@H](c4ccoc4)OC(=O)[C@H]4O[C@]43[C@@]21C` gave NCOA2 inhibitor 52.3*, NR5A2 inv ag 31.0, GalR3 antagonist -4.7, COUP-TFII inh 30.5, SRC3 inh 25.8 and NCOA1 inh 23.7.
c1ccc2c(c1)CCN(c1nc3cc4c(cc3s1)OCCO4)C2 was read as NCOA2 inhibitor 57.5*, NR5A2 inv ag 36.8, GalR3 antagonist -0.7, COUP-TFII inh 60.6*, SRC3 inh 31.7 and NCOA1 inh 44.4.
`CCCCCCC/C=C(\C)[C@@H](O)[C@@H](C)C(=O)N1CCC[C@@H]1C(=O)O[C@H](C(=O)O[C@@H](C)C(=O)O)[C@@H](C)CC` gave COUP-TFII inh 0.0.
O=C(NCc1cccnc1)/C(=C\c1ccc(-c2ccc(Cl)c(Cl)c2)o1)S(=O)(=O)c1ccccc1 was read as NCOA2 inhibitor 61.2*, NR5A2 inv ag 34.6, GalR3 antagonist 5.6, COUP-TFII inh 16.8, SRC3 inh 85.5* and NCOA1 inh 43.9.
For O=C(CCN1C(=O)/C(=C/c2ccccc2Cl)SC1=S)NNC(=O)c1cccnc1 the results were NCOA2 inhibitor 14.4, NR5A2 inv ag -4.0, GalR3 antagonist -0.1, COUP-TFII inh 13.0, SRC3 inh 21.9 and NCOA1 inh 4.0.
Screening Cc1ccc(NC(=O)OC2CCC23CCCCC3)cc1 (stereo not drawn) returned NCOA2 inhibitor -60.5 and COUP-TFII inh -13.5.
`CC1CC(C)CN(S(=O)(=O)c2ccc(C(=O)NCCCn3ccnc3)cc2)C1` (stereo not drawn) gave NR5A2 inv ag 84.2*, SRC3 inh 61.8* and NCOA1 inh 33.6.

Screening data (PubChem BioAssay)
